# ± gives the uncertainty stated by the source.
# Test system: Candidatus Liberibacter solanacearum in potato hairy roots
# Assay: relative CLso titer (% of untreated control); higher = less inhibition of bacterial titer
# Details: 10 µM; 72 h
# Method: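 Primary screen of ~220 Spectrum collection (MicroSource) compounds at 10 µM (0.1% DMSO) on Candidatus Liberibacter solanacearum-infected potato hairy roots in multi-well plates (Gamborg B-5 medium, vacuum infiltrated, 21 °C, dark, 72 h). CLso titer was measured by qPCR of 16S rDNA normalised to potato RPL2 (2^-ddCq), pairwise-standardised against untreated controls, averaged over two biological replicates and expressed as % of untreated.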
row,Structure (SMILES),relative CLso titer [%]
1,N.N.[Cl][Pt][Cl],76.7 ± 6.9
2,CN[C@@H](C)[C@@H](O)c1ccccc1,98.4 ± 3.8
3,Cc1cccc(C)c1NC1=NCCCS1,91.4 ± 17
4,O=P1(N(CCCl)CCCl)NCCCO1 (stereo not given),39.8 ± 6.9
5,CN1C[C@H](C(=O)N[C@]2(C)O[C@@]3(O)[C@@H]4CCCN4C(=O)[C@H](Cc4ccccc4)N3C2=O)C[C@@H]2c3cccc4[nH]cc(c34)C[C@H]21,107 ± 46
6,NC(=O)CN1CCCC1=O,123 ± 35
7,C[C@@H]1C[C@@H]([C@H](O)CC2CC(=O)NC(=O)C2)C(=O)[C@@H](C)C1,214 ± 43
8,[O-][n+]1ccccc1[S-].[O-][n+]1ccccc1[S-].[Zn+2],64.7 ± 4.9
9,C[C@@H]1O[C@@H](O[C@H]2C[C@@H](O)[C@]3(CO)[C@H]4[C@H](O)C[C@]5(C)[C@@H](C6=CC(=O)OC6)CC[C@]5(O)[C@@H]4CC[C@]3(O)C2)[C@H](O)[C@H](O)[C@H]1O,85.6 ± 47
10,COc1ccc2c(c1)[C@]13CCCC[C@@H]1[C@H](C2)N(C)CC3,539 ± 330
11,CCCC(C)(COC(N)=O)COC(=O)NC(C)C (stereo not given),92.4 ± 17
12,CCC(=O)O[C@H]1CC[C@H]2[C@@H]3CCC4=CC(=O)CC[C@]4(C)[C@H]3CC[C@]12C,83.1 ± 2.9
13,Cc1cc(O)ccc1Cl,45.9 ± 1.8
14,Cc1ccc(O)cc1.Cc1cccc(O)c1.Cc1ccccc1O,70.4 ± 30
15,CNC(C)[C@H](O)c1ccccc1 (stereo not given in full),160 ± 24
16,CC(=O)O[C@H]1C[C@H](O[C@H]2[C@@H](O)C[C@H](O[C@H]3[C@@H](O)C[C@H](O[C@H]4CC[C@@]5(C)[C@H](CC[C@@H]6[C@@H]5C[C@@H](O)[C@]5(C)[C@@H](C7=CC(=O)OC7)CC[C@]65O)C4)O[C@@H]3C)O[C@@H]2C)O[C@H](C)[C@H]1O[C@@H]1O[C@H](CO)[C@@H](O)[C@H](O)[C@H]1O,118 ± 37
17,C[C@]12CC[C@H]3[C@@H](CCC4=CC(=O)CC[C@@]43C)[C@@H]1CC[C@@H]2O,119 ± 11
18,CC(C)C[C@H]1C(=O)N2CCC[C@H]2[C@]2(O)O[C@](NC(=O)[C@@H]3C=C4c5cccc6[nH]c(Br)c(c56)C[C@H]4N(C)C3)(C(C)C)C(=O)N12,76.9 ± 25
19,COc1cc2c(c(OC)c1OC)-c1ccc(OC)c(=O)cc1[C@@H](NC(C)=O)CC2,47.6 ± 2.7
20,CC[C@H]1CN2CCc3cc(OC)c(OC)cc3[C@@H]2C[C@@H]1C[C@H]1NCCc2cc(OC)c(OC)cc21,117 ± 28
21,Fc1ccc(Oc2ccnc3cc(Cl)cc(Cl)c23)cc1,85.4 ± 20
22,O=C1CCO1,103 ± 58
23,c1ccc2c(c1)sc1ccccc12,193 ± 4.5
24,O=C(O)CCCO,127 ± 31
25,CCCCCCCCCCCCCCCC[n+]1ccccc1,136 ± 72
26,O=c1[nH]c2ccccc2n1C1CCN(CCCC(c2ccc(F)cc2)c2ccc(F)cc2)CC1,135 ± 2
27,O=C(O)CCCc1ccc(N(CCCl)CCCl)cc1,111 ± 11
28,C[N+]12CCC(CC1)C(OC(=O)C(O)(c1ccccc1)c1ccccc1)C2 (stereo not given),57.1 ± 5
29,O=c1[nH]c2ccccc2n1CCCN1CCC(n2c(=O)[nH]c3cc(Cl)ccc32)CC1,126 ± 28
30,CO[C@]12C[C@@H](COC(=O)c3cncc(Br)c3)CN(C)[C@@H]1Cc1cn(C)c3cccc2c13,135 ± 20

# Source: the supplement of paper PMC7669877
